# Measured values reported in PubChem BioAssay AID1030 (National Center for Advancing Translational Sciences (NCATS), 2008).
# About 16,000 (7.3%) of roughly 220,000 compounds were called active. About 25% were inconclusive and are not listed. The entries come from a sample that favours actives as a whole. A number with no mark means an inactive call. Calls come from the whole dose curve; as a rule, active = well fitted inhibition curve with a large enough effect (not every such curve was filed as active); inconclusive = small, poorly fitted or top-dose-only effect, or another doubt; inactive = no such curve, though single readings can be large or run the other way.
# Target: Aldehyde dehydrogenase 1A1 (Homo sapiens) (UniProt P00352)
# Assay: qHTS Assay for Inhibitors of Aldehyde Dehydrogenase 1 (ALDH1A1);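 for activity, negative = inhibition: plate controls were no enzyme wells and a reference inhibitor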
# Conditions: Purified ALDH1A1, NADH fluorescence, propionaldehyde substrate; series mostly up to 75.3 µM; activity, negative = inhibition: at the top concentration
# Potency is the fitted concentration of half-maximal effect.
# Aldehyde dehydrogenase 1A1 (Homo sapiens), sequence (P00352 whole entry, looked up): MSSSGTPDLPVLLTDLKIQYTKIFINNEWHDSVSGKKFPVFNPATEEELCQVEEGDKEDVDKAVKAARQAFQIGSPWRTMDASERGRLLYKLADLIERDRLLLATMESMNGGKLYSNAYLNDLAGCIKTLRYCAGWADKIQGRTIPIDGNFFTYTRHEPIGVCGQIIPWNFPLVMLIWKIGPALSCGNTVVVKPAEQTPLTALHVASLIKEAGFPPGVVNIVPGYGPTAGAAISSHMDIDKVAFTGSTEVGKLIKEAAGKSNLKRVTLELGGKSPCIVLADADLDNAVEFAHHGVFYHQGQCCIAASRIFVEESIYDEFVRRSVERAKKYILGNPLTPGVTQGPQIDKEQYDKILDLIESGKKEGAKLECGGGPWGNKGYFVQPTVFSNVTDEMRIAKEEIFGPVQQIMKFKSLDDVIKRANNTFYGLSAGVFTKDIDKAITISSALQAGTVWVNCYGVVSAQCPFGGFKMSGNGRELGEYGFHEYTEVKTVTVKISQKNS
Structure (SMILES),"activity, negative = inhibition",Potency
CC1(C)C(C=C(Cl)Cl)C1C(=O)N(Cc1ccc(Cl)cc1)C1CCS(=O)(=O)C1 (stereo unspecified),-1.61%,
COc1cc(/C=N/O)cc(Br)c1OS(=O)(=O)c1ccc(C)cc1,,1.58 µM (active)
O=C(NNC(=S)NCc1ccco1)C(c1ccccc1)c1ccccc1,1.75%,
COc1ccc(S(=O)(=O)Nc2ccc(O)c(Sc3nc4ccccc4s3)c2)cc1,,17.8 µM (active)
Cc1cccc(-n2c(=O)c3c(C)c(C)sc3n(CC(N)=O)c2=O)c1,2.1%,
Nc1ccc(C(=O)NCc2ccccc2)cc1,11.1%,
COc1c(C(C)C)oc2cc3oc(=O)ccc3cc12,-1.48%,
Cc1ccc(C2C3=C(Nc4[nH]n(-c5ccccc5)c(=O)c42)c2ccccc2C3=O)cc1 (stereo unspecified),,11.2 µM (active)
CCOC(=O)c1cccc(NC(=O)CN(c2ccc(C)cc2)S(=O)(=O)c2c(C)noc2C)c1,,7.94 µM (active)
Cc1ccc(NC(=O)c2oc(=O)c3ccccc3c2-c2ccccc2)c(C)c1,-15.4%,
CC(=O)Oc1ccccc1C1=NN(C(C)=O)C(c2ccccc2)C1 (stereo unspecified),-3.23%,
COc1cccc(CC(=O)N2CCCC(CCC(=O)N3CCN(c4ccccn4)CC3)C2)c1 (stereo unspecified),2.51%,
NC(=O)Cc1nc2scc(-c3ccc(Cl)cc3)c2c(=O)[nH]1,-1.08%,
CN1CCN(/N=C/c2ccc(C#N)cc2)CC1,-6.72%,
Cc1c(NC(=O)Nc2ccccc2)cccc1[N+](=O)[O-],-4.7%,
OCCC1CN(Cc2ccc3nsnc3c2)CCN1C1CCCC1 (stereo unspecified),2.91%,
Cc1ccc(/C=N\n2c(-c3ccccc3)n[nH]c2=S)s1,-14.3%,
COC(=O)c1ccc(CSc2nncn2N)cc1,10.2%,
CCc1nnc(NC(=O)CSc2nnnn2-c2cccc(C(C)=O)c2)s1,0.744%,

Structure (SMILES),"activity, negative = inhibition",Potency
COC(=O)c1cc(C(=O)OCC(=O)Nc2cc(C)on2)cc([N+](=O)[O-])c1,12.8%,
COc1cc(C2/C(=C(\O)c3ccc4c(c3)CC(C)O4)C(=O)C(=O)N2Cc2ccco2)ccc1O (stereo unspecified),6.76%,
CC(=O)N(CCCN(C)C)c1nc2ccc(C)cc2s1,9.7%,
CC(=O)Nc1ccccc1OC(C)C(=O)N1CCC(C)CC1 (stereo unspecified),5.08%,
NC(=O)C1=C[C@H](c2csc3ccccc23)C[C@H](OCc2ccc(CO)cc2)O1,,8.91 µM (active)
O=C(NC1CCCC1)C(c1ccc(N2CCOCC2)cc1)N(C(=O)c1ccco1)c1ccccc1F (stereo unspecified),-3.51%,
CN1CCN(CC(=O)Nc2cccc([N+](=O)[O-])c2)CC1,0.065%,
CSc1c(SCc2ccccc2)cnn(Cc2ccccc2)c1=O,,11.2 µM (active)
O=C(CSc1nnnn1C1CCCC1)Nc1ccc2c(c1)OCCO2,,6.31 µM (active)
Cc1ccc(N(C(=O)Cc2cccs2)C(C(=O)NCC2CCCO2)c2ccncc2)cc1 (stereo unspecified),-12.7%,
CCCCCOC(=O)C1=C(C)Nc2nnnn2C1c1ccc(OC)c(OC)c1OC (stereo unspecified),-12.1%,
CCN(CC)S(=O)(=O)c1ccc(NC(=O)c2cccnc2Cl)c(NC(=O)c2cccnc2Cl)c1,,7.08 µM (active)
CCCS(=O)(=O)N1CCC(CCOc2ccccc2)(C(=O)OCC)CC1,-8.63%,
CCC(C)NC(=O)Cn1nc(C(F)(F)F)c2c1CCC2 (stereo unspecified),9.42%,
COc1ccc(-n2c(SCC(=O)Nc3sc4c(c3C#N)CCCC4)nnc2-c2ccc(O)cc2)cc1,1.64%,
COc1ccc(C2(CNC(=O)Cc3ccc(OC)c(OC)c3)CCCC2)cc1,5.66%,
CCCCCC(=O)Nc1ccc(C(=O)N/N=C/c2ccc([N+](=O)[O-])cc2)cc1,3.55%,
O=C1CCC(CCC(=O)N2CCCC(C(=O)c3ccc(Cl)cc3)C2)=NN1 (stereo unspecified),17.7%,
CCOC(=O)C(C)Sc1nnc(CSc2nc3nc(C)cc(C)n3n2)o1 (stereo unspecified),12.7%,

Structure (SMILES),"activity, negative = inhibition",Potency
O=C(c1snnc1-c1ccccc1)N1CCOCC1,2.9%,
CCS(=O)(=O)c1ccc(C(=O)NC)c(Cl)c1Cl,-5.81%,
COc1cc(-c2nn3c(-c4cccc(C)c4)nnc3s2)cc(OC)c1OC,6.41%,
C(=N\N1CCN(c2ccccn2)CC1)/C1=C(N2CCOCC2)C(=C/c2ccccc2)/CC1,,8.91 µM (active)
CCOC(=O)COc1ccc([N+](=O)[O-])cc1,-7.41%,
COc1ccc(-c2[nH]nc3c2C(c2ccncc2)C(C#N)=C(N)O3)cc1 (stereo unspecified),-6.31%,
O=C(CN(CC1CCCO1)C(=O)CNS(=O)(=O)c1ccc(F)cc1)NCc1ccco1 (stereo unspecified),4.66%,
C=CCNC(=S)NNC(=O)c1cc(Cl)ccc1OC,8.59%,
CCNC(=O)NNC(=O)C1CC(c2cccs2)=NO1 (stereo unspecified),6.63%,
Cc1cc(C(=O)OCC(=O)NCc2ccco2)c(C)n1-c1ccccc1,-9.68%,
Cc1nc(CN2CCN(C(=O)CCc3nnc(Cc4c[nH]c5ccccc45)o3)CC2)cs1,2.48%,
COC(=O)Nc1c(C)n(C)n(-c2ccccc2)c1=O,4.54%,
Cc1cc(C(=O)COC(=O)C2CC2)c(C)n1-c1ccc(F)cc1,-3.14%,
CCN1C(=O)N[C@@H](c2ccccc2)C(C(=O)OC)=C1C,17.9% [at 13.5 µM],
CCOC(=O)C1=C(C)NC(=S)NC1c1cccs1 (stereo unspecified),,3.16 µM (active)
NC(N)=N/N=C/c1ccc(Cl)c([N+](=O)[O-])c1,4.87%,
Cc1ccc(NC(=O)CC(=O)Nc2ccc(C)cc2)cc1,4.23%,
CCC(=O)N1CCC(C(N)=O)(N2CCCCC2)CC1,4.55%,
